Assay results as given in PubChem BioAssay (NCI).
Compounds without any hit were thinned out: in the full panel of roughly 83,000, 20% have a hit.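 Single-concentration screen, 48 h exposure, 96-well plates. Endpoint: percent growth. Below 10 = active.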 The source made the active and inactive calls.

tested on: HL-60(TB) leukemia; assay: NCI-60 one-dose screen, 48 h (100 = growth as untreated, 0 = no growth, -100 = all killed); conditions: 10 µM unless noted

**Q.** For COC(=O)C1=CCC(n2cnc3c(N)ncnc32)O1 (stereo not given), which growth is on record?
**A.** 94% (inactive)

**Q.** CC(C)c1ccc(C(=O)Nc2sc3c(c2C#N)CCC(=O)C3)cc1 was tested. Which growth did it give?
**A.** -16.7% (active)

**Q.** Which growth does the source give for OCC1OC2C(NC(=S)N2c2ccccc2)C(O)C1O (stereo not given) here?
**A.** 90.8% (inactive)

**Q.** For Nc1ccc2ccc(NS(=O)(=O)N3CCCCC3)cc2c1, which growth is on record?
**A.** 2.41% (active)

**Q.** Which growth does the source give for COCCOC(=O)NC(=O)Nc1ccc(C(=O)c2ccc(Cl)cc2)cc1 here?
**A.** -13.3% (active)

**Q.** How did the growth turn out when O=S(=O)(Nc1cc(F)cc(F)c1)c1ccc(-c2cnc(C3CC3)o2)cc1 was run?
**A.** 9.05% (active)

**Q.** How did the growth turn out when C=C1CCC2C3(C)COC(c4c(OC)cccc4OC)OC3CCC2(C)C1C/C=C1/C(=O)OCC1O (stereo not given) was run?
**A.** 29.4% (inactive)

**Q.** COc1cc(C2=Nc3c(N)nc(N)nc3NC(c3cccc(Nc4ccnc5cc(C(F)(F)F)ccc45)c3)C2)cc(OC)c1OC (stereo not given) was tested. Which growth did it give?
**A.** 63.2% (inactive)

**Q.** For COc1cccc(-c2ccc3c(c2)C2CCN(Cc4ccccc4)C3C2)c1 (stereo not given), which growth is on record?
**A.** 46.2% (inactive)

**Q.** How did the growth turn out when CCOC(=O)c1c(C)oc2ncnc(N3CCN(C(=O)COc4ccc(SC)cc4)CC3)c12 was run?
**A.** 97.2% (inactive)

**Q.** O=C1C=CC(=O)N1c1ccccc1 was tested. Which growth did it give?
**A.** 44.5% (inactive)

**Q.** How did the growth turn out when O=C(Nc1nc2cccc(-c3ccc(CN4CCS(=O)(=O)CC4)cc3)n2n1)C1CC1 was run?
**A.** 66.4% (inactive)

**Q.** COc1ccc(C(=O)NCCNc2nccc(-c3c(-c4ccc(F)cc4)nc4sccn34)n2)cc1 was tested. Which growth did it give?
**A.** 88.9% (inactive)

**Q.** How did the growth turn out when CCN1C(=O)N(CC)C2Nn3c(s/c(=C\c4ccc([N+](=O)[O-])cc4)c3=O)=NC21 (stereo not given) was run?
**A.** 87% (inactive)

**Q.** Cc1nc2ccccc2c(/C=C/c2ccccc2)c1C(=O)/C=C/c1ccc(Cl)cc1 was tested. Which growth did it give?
**A.** 1.63% (active)
